# Assay results taken from PubChem BioAssay (NCATS).
# “And” between values parts separate entries of the source, which are not always exact repeats. Equal values may be shown once. Inconclusive results are not listed. Where a call stands in place of a potency, no number is given. The source made the active and inactive calls. Unless noted, calls follow the shape of the dose curve; as a rule, active = well fitted curve in the direction sought with a large enough effect; inconclusive = small, poorly fitted or top-dose-only effect, or another doubt; inactive = no such curve, though single readings can be large; an effect the other way counts as inactive or inconclusive.
# Experiments:
# [1] = target: Alpha-galactosidase A (Homo sapiens) (UniProt P06280); assay: Counterscreen for Glucocerebrosidase Inhibitors: qHTS Assay for Human alpha-Galactosidase at pH 4.5 (AID 992)
# Chain of Alpha-galactosidase A (Homo sapiens) (P06280 whole entry, looked up): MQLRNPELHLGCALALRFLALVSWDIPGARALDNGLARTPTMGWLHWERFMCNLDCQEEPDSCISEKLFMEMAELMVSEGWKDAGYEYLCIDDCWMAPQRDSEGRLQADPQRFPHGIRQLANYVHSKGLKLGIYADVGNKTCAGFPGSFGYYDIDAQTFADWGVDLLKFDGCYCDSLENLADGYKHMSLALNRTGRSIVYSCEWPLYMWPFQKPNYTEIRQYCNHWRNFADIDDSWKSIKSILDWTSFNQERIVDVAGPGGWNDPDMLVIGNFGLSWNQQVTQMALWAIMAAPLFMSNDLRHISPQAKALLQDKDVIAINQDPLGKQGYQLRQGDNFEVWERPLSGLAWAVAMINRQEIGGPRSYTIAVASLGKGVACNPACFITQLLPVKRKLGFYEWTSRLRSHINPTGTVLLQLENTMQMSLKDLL
# Outline: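 Enzyme at 2 nM final was combined with compound (0.7 nM to 77 uM) and 80 uM 4-methylumbelliferyl alpha-D-galactopyranoside in 50 mM citric acid, 0.005% Tween-20, pH 4.5. After 20 min at room temperature, fluorescence was read (Ex 365/Em 440 nm); AC50 came from Hill fits.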
# [2] = target: alpha-glucosidase (Oryza sativa, rice) (UniProt Q653V4); assay: Counterscreen for Glucocerebrosidase Inhibitors: qHTS Assay for Rice alpha-Glucosidase at pH 5.0 (AID 997)
# Outline: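 Rice alpha-glucosidase (4 nM final) with 400 uM 4-methylumbelliferyl-alpha-D-glucopyranoside in citrate buffer pH 5.0, 20 min at room temperature, stopped at pH 10; fluorescence 365/440 nm, compounds 0.7 nM–77 uM, AC50 from Hill fits.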
# [3] = Validation of Assay for Modulators of Lamin A Splicing (AID 1459; active = well fitted curve in the direction sought with a large enough effect in the signal ratio; the % refers to the signal ratio;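 also: cells exposed to compound for two days before reading; ratio rise marks activators and ratio drop marks inhibitors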)
# Outline: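 Dual-reporter HeLa S3 line (lamin A-EGFP minigene, DsRed2) treated with compounds 48 hrs, 0.5% DMSO final. Endpoint: EGFP/DsRed2 total intensity ratio from laser-scanning microplate cytometry.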
# [4] = qHTS Assay for Lipid Storage Modulators (AID 1519; calls by dose curve); details: Drosophila S3 cells, BODIPY lipid droplet/cell ratio, laser cytometry, cells loaded with oleic acid
# Outline: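 Cells seeded at 5,000 per well were treated with compounds over a concentration series and loaded with oleic acid (400 uM, as added). Lipid droplet fluorescence (488 nm excitation, 500-530 nm channel) was read by laser-scanning cytometry and normalized to 20 uM Triacsin C.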
# [5] = Cell Viability - LYMP2-025 (AID 976)
# Outline: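 Seed 2500 LYMP2-025 cells/well; 5 hr at 37 C; add compound; 24 hr at 37 C; add CellTiter-Glo; 30 min RT; read luminescence. AC50 from Hill-modelled concentration-response.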
# [6] = Cell Viability - LYMP2-002 (AID 977);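 also: compound exposure lasted 24 h at 37 °C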; also: potency is read from the fitted curve at half-maximal effect
# Outline: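 Human lymphoblastoid LYMP2-002 cells, 2500 per well, exposed to compounds for 24 h at 37 C in complete medium; viability read as intracellular ATP by CellTiter-Glo luminescence, AC50 from Hill fits.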
# [7] = Cell Viability - LYMP2-018 (AID 985); also: nearly all actives have a fitted effect of over 50% in size; also: potency is read from the fitted curve at half-maximal effect
# Outline: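 Luminescent ATP signal (CellTiter-Glo, read after 30 min at room temperature) reports viable cells after 24 hr compound treatment at 37 C. Concentration-response data were fitted to the standard Hill equation for AC50.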
# [8] = Cell Viability - LYMP1-002 - Assay at 40 hr (AID 994); also: nearly all actives have a fitted effect of over 60% in size; also: potency is read from the fitted curve at half-maximal effect
# Outline: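 Luminescent ATP signal served as the viability readout, with decreases taken as toxicity. Cells were treated with compounds across a concentration range for 40 hours at 37 C, and AC50 values came from standard Hill modeling.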
# [9] = Cell Viability - LYMP2-023 (AID 975);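 also: cellular ATP measured by luciferase luminescence as viability proxy; nearly all actives have a fitted effect of over 55% in size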
# Outline: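 2500 cells/well, 5 hr 37 C; cpd 24 hr 37 C; CellTiter-Glo, 30 min RT; luminescence. qHTS conc-response, Hill fit -> AC50. Pos ctrl tetraoctylammonium bromide.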
# [10] = Cell Viability - LYMP2-006 (AID 978); also: nearly all actives have a fitted effect of over 60% in size
# Outline: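 In this cytotoxicity screen, the human lymphoblastoid line grew in complete medium with test compounds for 24 hr at 37 C. Cellular ATP served as the viability signal.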
# [11] = Cell Viability - LYMP2-007 (AID 979);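 also: cells exposed to compound for 24 h before reading; nearly all actives have a fitted effect of over 60% in size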
# Outline: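 Luminescent ATP signal (CellTiter-Glo) serves as the viability read-out after 24 hr compound treatment of lymphoblastoid cells in complete medium at 37 C. Concentration-response data were fitted to the Hill equation to give AC50 values.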
# [12] = Cell Viability - LYMP2-008 (AID 980); also: nearly all actives have a fitted effect of over 60% in size
# Outline: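 qHTS, human lymphoblastoid line, 2500 cells/well; 5 hr preincubation, 24 hr compound, 37 C. CellTiter-Glo ATP luminescence. AC50 via Hill equation. Tetraoctylammonium bromide positive control.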
# [13] = Cell Viability - LYMP2-010 (AID 981); also: nearly all actives have a fitted effect of over 55% in size
# Outline: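 Luminescent ATP signal (CellTiter-Glo) served as the viability read-out. Cells of the human lymphoblastoid line were treated with compound over a concentration range for 24 hours at 37 C, and AC50 values came from Hill-equation modeling.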
# [14] = Cell Viability - LYMP2-014 (AID 983); also: nearly all actives have a fitted effect of over 50% in size
# Outline: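 Luminescent ATP signal (CellTiter-Glo, 30 min at room temperature) serves as the viability read-out after 24 hr compound exposure at 37 C. Cells were seeded at 2500 per well and settled 5 hr beforehand.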
# [15] = Cell Viability - LYMP2-016 (AID 984); also: nearly all actives have a fitted effect of over 55% in size
# Outline: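 Concentration-dependent ATP depletion measured in LYMP2-016 lymphoblastoid cells, 24 h, 37 C; luciferase-based luminescent detection; Hill-equation AC50.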
# [16] = Cell Viability - LYMP2-020 (AID 986); also: nearly all actives have a fitted effect of over 55% in size
# Outline: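 Luminescent ATP signal (CellTiter-Glo, 30 min at room temperature) is the read-out after 24 h compound treatment of lymphoblastoid cells at 37 C. AC50 values come from Hill-equation fits across concentrations.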
# [17] = Cell Viability - LYMP2-022 (AID 987); also: nearly all actives have a fitted effect of over 55% in size
# Outline: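 qHTS: human lymphoblastoid cells 2500/well; 5 hr 37 C; cpd added; 24 hr 37 C; CellTiter-Glo, 30 min RT; luminescence. AC50 via Hill fit; tetraoctylammonium bromide positive ctrl.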
# [18] = Cell Viability - LYMP2-024 (AID 988); also: nearly all actives have a fitted effect of over 60% in size
# Outline: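 Steps: seed 2500 cells/well, 5 hr 37 C; add compound, 24 hr 37 C; add CellTiter-Glo, 30 min room temperature; read luminescence. AC50 derived by Hill modelling of concentration-dependent ATP loss.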
# [19] = Cell Viability - LYMP2-026 (AID 989); also: nearly all actives have a fitted effect of over 50% in size
# Outline: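 Luminescent ATP signal (CellTiter-Glo, 30 min room temperature) measures viable lymphoblastoid cells after 24 hr compound treatment at 37 C. Decreased ATP reflects acute toxicity; AC50 values come from Hill-equation modeling.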
# [20] = Cell Viability - LYMP1-002 - Assay at 24 hr (AID 993)
# Outline: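 Cells plated 2500/well, 5 hr 37 C; compounds added, 24 hr 37 C; CellTiter-Glo added, 30 min RT; luminescence read. Tetraoctylammonium bromide positive control. Hill-equation AC50.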
# [21] = measured here: cell count channel max response
# [22] = measured here: lipid channel max response
smiles,measurement,setting,value
CCc1c(C)[nH]c2c1C(=O)C(CN1CCOCC1)CC2 (centres undefined),outcome,[1],inactive
same,outcome,[2],inactive
same,outcome,[3],inactive
CC(C)NCC(O)c1cc(O)cc(O)c1 (centres undefined),outcome,[3],inactive
same,"activity change, negative = inhibition",[4]; at 57.5 µM (top of the series),10.7% (inactive) and 0.0278% (inactive)
same,max response,[4]; [21],8.74% and -21.1%
same,max response,[4]; [22],23% and -23.1%
CCCCCN(CCCCC)C(=O)C(CCC(=O)O)NC(=O)c1ccc(Cl)c(Cl)c1 (centres undefined),outcome,[3],inactive
CCCCNc1ccc(C(=O)OCCN(C)C)cc1,outcome,[1],inactive
same,outcome,[2],inactive
same,outcome,[3],inactive
same,"activity change, negative = inhibition",[4]; at 25.7 µM (top of the series),3.23% (inactive)
same,"activity change, negative = inhibition",[4]; at 57.5 µM (top of the series),14.3% (inactive)
same,max response,[4]; [21],-0.19% and 24.9%
same,max response,[4]; [22],3.57% and 43.3%
CCN(Cc1ccncc1)C(=O)C(CO)c1ccccc1 (centres undefined),outcome,[3],inactive
O=C(O)CCCCCCCC(=O)O,outcome,[1],inactive
same,outcome,[2],inactive
same,outcome,[3],inactive
CC(C(=O)O)c1ccc(CC2CCCC2=O)cc1 (centres undefined),outcome,[3],inactive
same,"activity change, negative = inhibition",[4]; at 57.5 µM (top of the series),-1.18% (inactive)
same,max response,[4]; [21],-27.7%
same,max response,[4]; [22],-27%
COCCc1ccc(OCC(O)CNC(C)C)cc1 (centres undefined),outcome,[3],inactive
COC(=O)[C@@H](N)Cc1ccc(O)c(O)c1,outcome,[1],inactive
same,outcome,[2],inactive
same,outcome,[3],inactive
COC(=O)[C@H]1[C@H]2C[C@@H]3c4[nH]c5cc(OC)ccc5c4CCN3C[C@H]2C[C@@H](OC(=O)c2cc(OC)c(OC)c(OC)c2)[C@@H]1OC,outcome,[5],inactive
same,Potency,[6],79.4 µM (active)
same,Potency,[7],50.1 µM (active)
same,outcome,[1],inactive
same,Potency,[8],50.1 µM (active)
same,outcome,[2],inactive
same,outcome,[3],inactive
FC(F)(F)c1ccccc1-n1ccnc1,outcome,[1],inactive
same,outcome,[2],inactive
same,outcome,[3],inactive
same,"activity change, negative = inhibition",[4]; at 57.5 µM (top of the series),7.35% (inactive)
same,max response,[4]; [21],11%
same,max response,[4]; [22],25.3%
CC(N=C(NC#N)Nc1ccncc1)C(C)(C)C (centres undefined),outcome,[3],inactive
same,"activity change, negative = inhibition",[4]; at 57.5 µM (top of the series),13.9% (inactive) and 0.102% (inactive)
same,max response,[4]; [21],1.72% and -23.9%
same,max response,[4]; [22],14.8% and -22.8%
Cc1scc2c1N(C(=O)CN1CCN(C)CC1)c1ccccc1NC2=O,outcome,[1],inactive
same,outcome,[2],inactive
same,"activity change, negative = inhibition",[4]; at 25.7 µM (top of the series),-2.57% (inactive)
same,"activity change, negative = inhibition",[4]; at 57.5 µM (top of the series),0.86% (inactive) and 1.7% (inactive) and 0.0907% (inactive)
same,max response,[4]; [21],-8.48% [middle of 4 runs]
O=C(O)CN(CCN(CC(=O)O)CC(=O)O)CCN(CC(=O)O)CC(=O)O,outcome,[1],inactive
same,outcome,[2],inactive
same,"activity change, negative = inhibition",[4]; at 25.7 µM (top of the series),-4.98% (inactive)
same,"activity change, negative = inhibition",[4]; at 57.5 µM (top of the series),0.152% (inactive)
same,max response,[4]; [21],-17.8% and 39.9%
same,max response,[4]; [22],-19.2% and 38.7%
COC(=O)C1=C(C)NC(C)=C(C(=O)OCCN(C)Cc2ccccc2)C1c1cccc([N+](=O)[O-])c1 (centres undefined),"activity change, negative = inhibition",[4]; at 57.5 µM (top of the series),2.25% (inactive)
same,max response,[4]; [21],-9.5%
same,max response,[4]; [22],-7.38%
NC(=O)N1c2ccccc2C=Cc2ccccc21,outcome,[9],inactive
same,outcome,[5],inactive
same,Potency,[6],inactive
same,Potency,[10],inactive
same,outcome,[11],inactive
same,outcome,[12],inactive
same,Potency,[13],inactive
same,outcome,[14],inactive
same,outcome,[15],inactive
same,Potency,[7],inactive
same,Potency,[16],inactive
same,Potency,[17],inactive
same,Potency,[18],inactive
same,outcome,[19],inactive
same,outcome,[1],inactive
same,outcome,[20],inactive
same,Potency,[8],inactive
same,outcome,[2],inactive
same,"activity change, negative = inhibition",[4]; at 25.7 µM (top of the series),-0.889% (inactive)
same,max response,[4]; [21],-0.817%
same,max response,[4]; [22],-5.44%
